{"source": "PubChem BioAssay AID455", "about": "(Sanford-Burnham Center for Chemical Genomics, 2006)", "note": "About 20 (0.2%) of roughly 10,000 compounds were called active.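 The calls were made as follows: active = a compound raising TNF-alpha-driven VCAM-1 surface staining, with its hit status upheld on visual or statistical review; inactive = the rest, including hits rejected on review.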 Shown is part of a subset that was picked to be rich in actives.", "data": [{"assay": "enhancers of VCAM-1 display on endothelial cells, cell-based, plate reader, pooled HUVEC, TNFa stimulus (AID 455);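 as to augmentation: 0% = TNFa plus DMSO wells and 100% = a visually confirmed top hit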", "conditions": "HUVEC TNFa-induced VCAM-1 immunofluorescence; active compounds read high, 100% set by best visually verified hit,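 tested at 5 µM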", "values": [{"compound": "CCOc1ccc(NC(=O)CSc2nccn2C)cc1", "augmentation": "inactive"}, {"compound": "Cc1cc(C)c2c(n1)nn1c(C3CC3)cc(C(F)(F)F)nc21", "augmentation": "inactive"}, {"compound": "Cn1c(Cc2ccccc2)nnc1SCC(=O)c1ccc(Br)s1", "augmentation": "inactive"}, {"compound": "Cc1ccc2cc3cc(C(=O)NCCN4CCOCC4)oc3nc2c1", "augmentation": "inactive"}, {"compound": "CC(C)C(=O)N1CCN(c2nc(-c3ccccc3)c3c(c2C#N)CCCC3)CC1", "augmentation": "inactive"}, {"compound": "Cc1cc(C)nc(N2CCCC(C(=O)Nc3nc4ccc(S(C)(=O)=O)cc4s3)C2)n1", "note": "(stereo unspecified)", "augmentation": "inactive"}, {"compound": "CCOC(=O)C1=C(C)NC(=O)NC1c1ccc(OCCO)c(OC)c1", "note": "(stereo unspecified)", "augmentation": "inactive"}, {"compound": "FC(F)Sc1nnc(-c2cccs2)n1-c1ccccc1", "augmentation": "inactive"}, {"compound": "CCCCC(NS(=O)(=O)c1ccc(OC)cc1)C(=O)O", "note": "(stereo unspecified)", "augmentation": "66.3% (active)"}, {"compound": "CCOC(=O)CN1C2=NCCN2c2ccccc21", "augmentation": "inactive"}, {"compound": "CCN(CC)c1ccc2cc(-c3nc4ccccc4[nH]3)c(=O)oc2c1", "augmentation": "100% (active)"}, {"compound": "O=C(Nc1ccc2nc(-c3cccs3)[nH]c2c1)c1ccco1", "augmentation": "72.4% (active)"}, {"compound": "COCCn1c(CN2CCN(c3cccc(Cl)c3)CC2)nc2c1c(=O)n(C)c(=O)n2C", "augmentation": "inactive"}, {"compound": "COc1ccc(Cn2c(CCCO)nc3ccccc32)cc1OC", "augmentation": "inactive"}, {"compound": "COc1ccc(C(=O)CN2C3=NCCCN3c3ccccc32)cc1OC", "augmentation": "71.2% (active)"}, {"compound": "COc1ccc(N2CCN(CCNS(=O)(=O)c3cccc4nsnc34)CC2)cc1", "augmentation": "inactive"}, {"compound": "O=c1c2[nH]c3ccc(Cl)cc3c2ncn1Cc1ccccn1", "augmentation": "100% (active)"}, {"compound": "CN(C)c1ccc(C2C3=C(CCCC3=O)OC3=C2C(=O)CCC3)cc1", "augmentation": "inactive"}, {"compound": "CN(Cc1ccccc1)S(=O)(=O)c1ccc(S(=O)(=O)N2CCN(CCC#N)CC2)cc1", "augmentation": "inactive"}, {"compound": "COc1cccc(NC(=O)N2CCN(c3cccc(C)c3C)CC2)c1", "augmentation": "100% (active)"}, {"compound": "CCOc1ccc(N(C(C)=O)C2C=CS(=O)(=O)C2)cc1", "note": "(stereo unspecified)", "augmentation": "inactive"}, {"compound": "COc1cccc(CNC(=O)C2CCN(S(=O)(=O)c3ccc(F)cc3)CC2)c1", "augmentation": "inactive"}, {"compound": "CC1(C)Cc2ccccc2C(N)=C1C#N", "augmentation": "inactive"}, {"compound": "COc1ccc(-c2oc3ncn(CCN4CCOCC4)c(=N)c3c2-c2ccc(OC)cc2)cc1", "augmentation": "inactive"}, {"compound": "CCc1nnc(NC(=O)c2ccc(S(=O)(=O)NCC(C)C)cc2)s1", "augmentation": "inactive"}, {"compound": "COc1ccc(-c2nnc(SCC(=O)NC(C)c3ccccc3)o2)cc1", "note": "(stereo unspecified)", "augmentation": "inactive"}, {"compound": "Cc1c(Cl)cccc1N1C(=O)c2ccccc2C1=O", "augmentation": "inactive"}, {"compound": "c1coc(Cn2nnnc2CN2CCN(C3CCCC3)CC2)c1", "augmentation": "inactive"}, {"compound": "CCOC(=O)CSc1nnc(CNC(=O)c2ccc(S(=O)(=O)N3CCCC3)cc2)n1C", "augmentation": "inactive"}, {"compound": "Cc1ccc(Br)cc1S(=O)(=O)N1CCN(c2ccccc2)CC1", "augmentation": "inactive"}, {"compound": "O=C(NCCc1c[nH]c2ccccc12)c1cnc2n(c1=O)CCS2", "augmentation": "inactive"}, {"compound": "COc1ccccc1NC(=O)NC(N)=O", "augmentation": "inactive"}, {"compound": "O=C(Nc1cccc2ncccc12)c1ccc2c(c1)OCCO2", "augmentation": "81% (active)"}, {"compound": "CCCCOc1ccc(CSc2n[nH]c(C)n2)cc1", "augmentation": "inactive"}, {"compound": "CC(C)N=c1cc2n(-c3ccc(Cl)cc3)c3ccccc3nc-2cc1Nc1ccc(Cl)cc1", "augmentation": "74% (active)"}, {"compound": "CCC(C)(C)n1nnnc1C(c1ccc(OC)c(OC)c1)N1CCN(c2ccc(F)cc2)CC1", "note": "(stereo unspecified)", "augmentation": "inactive"}, {"compound": "COc1ccccc1C1/C(=C(\\O)c2c(C)nc3c(C)cccn23)C(=O)C(=O)N1CCCN(C)C", "note": "(stereo unspecified)", "augmentation": "inactive"}, {"compound": "CCOC(=O)Cc1cc(=O)n2[nH]c(C)c(-c3ccc(OC)cc3)c2n1", "augmentation": "inactive"}, {"compound": "CC1CCN(C(=O)c2ccc(C(=O)N3CCC(C)CC3)cc2)CC1", "augmentation": "inactive"}, {"compound": "O=C(CSc1nnc(-c2ccncc2)o1)Oc1ccccc1", "augmentation": "inactive"}, {"compound": "O=C(O)c1ccc2c3c(ncnc13)-c1ccccc1C2=O", "augmentation": "inactive"}, {"compound": "Cc1ccc(C)c(N2CCN(C(=O)c3ccc(CS(=O)(=O)c4ccccc4C)o3)CC2)c1", "augmentation": "inactive"}, {"compound": "COc1cc(-c2nc(S(=O)(=O)c3ccccc3)c(N3CCOCC3)o2)cc(OC)c1OC", "augmentation": "inactive"}, {"compound": "Cc1nnc(NC(=O)CSc2nc3c(c(=O)n2C)SC(C)C3)s1", "note": "(stereo unspecified)", "augmentation": "inactive"}, {"compound": "CSc1nc2c(ccc3ccccc32)o1", "augmentation": "inactive"}, {"compound": "COC(=O)c1ccc2c(c1)C(=O)N(C1CCCCC1)C2=O", "augmentation": "inactive"}, {"compound": "CCCSc1nnc(N2C(=O)CC(c3ccsc3)C3=C2CCCC3=O)s1", "note": "(stereo unspecified)", "augmentation": "inactive"}, {"compound": "Cc1cc(=O)n2nc(N3CCCC(C(=O)N4CCc5ccccc54)C3)sc2n1", "note": "(stereo unspecified)", "augmentation": "inactive"}, {"compound": "COc1ccc(S(=O)(=O)NCCOc2ccccc2)cc1OC", "augmentation": "inactive"}, {"compound": "Cc1cc(OCC(O)CN2CCN(CCO)CC2)ccc1C(C)C", "note": "(stereo unspecified)", "augmentation": "inactive"}, {"compound": "S=C(c1ccc(N2CCOCC2)cc1)N1CCCCC1", "augmentation": "inactive"}, {"compound": "CC(=O)c1ccccc1NS(=O)(=O)c1c(C)nn(-c2ccccc2)c1C", "augmentation": "inactive"}, {"compound": "CCOc1cc(N2CCOCC2)c(OCC)cc1NC(=O)CSc1cccc[n+]1[O-]", "augmentation": "inactive"}, {"compound": "CCCC(=O)Nc1cc(C)c(NC(=O)c2ccccn2)cn1", "augmentation": "inactive"}, {"compound": "O=C(NCCN1CCOCC1)NC1(C(F)(F)F)Oc2ccc(Cl)cc2O1", "note": "(stereo unspecified)", "augmentation": "inactive"}, {"compound": "O=C(c1ccccc1)c1ccc2nc[nH]c2c1", "augmentation": "inactive"}, {"compound": "CCOC(=O)C1=C(c2ccccc2)NC(=O)NC1c1ccc(N(C)C)cc1", "note": "(stereo unspecified)", "augmentation": "63.8% (active)"}, {"compound": "O=C(NCCCn1ccnc1)c1cnn2c1NC(c1ccccc1)CC2C(F)(F)F", "note": "(stereo unspecified)", "augmentation": "inactive"}, {"compound": "CCOC(=O)c1[nH]c2ccccc2c1NC(=O)C(CC)CC", "augmentation": "inactive"}, {"compound": "COc1cccc(C2C(C(=O)c3cccs3)=C(O)C(=O)N2CCCn2ccnc2)c1OC", "note": "(stereo unspecified)", "augmentation": "inactive"}, {"compound": "COCc1nnc(SCC(=O)NC(C)c2ccccc2)n1-c1ccccc1", "note": "(stereo unspecified)", "augmentation": "inactive"}, {"compound": "CC(C)NC(=O)CSc1nc2ccccc2n1-c1ccccc1", "augmentation": "inactive"}, {"compound": "CCN1C(=O)c2cccc3c(NC(=O)c4ccc5c(c4)OCCO5)ccc1c23", "augmentation": "inactive"}, {"compound": "Cc1ccc(C)c(CSc2nnc(CCN)o2)c1", "augmentation": "inactive"}, {"compound": "CCCC(=O)Nc1cc(C)c2c(=O)oc3ccccc3c2n1", "augmentation": "inactive"}, {"compound": "COc1ccc(-c2nnc(SCC(=O)NC(=O)NCc3ccco3)o2)cc1", "augmentation": "inactive"}, {"compound": "c1cncc(-c2nc3c4ccccc4nc(N4CCC(N5CCCCC5)CC4)n3n2)c1", "augmentation": "inactive"}, {"compound": "Oc1cccc(C=NCc2ccccc2)c1O", "augmentation": "61.8% (active)"}, {"compound": "COc1cc2[nH]c(=O)c(C(=O)NCCCN3CCCCC3)c(O)c2cc1OC", "augmentation": "inactive"}, {"compound": "COc1ccccc1-c1nc(SCc2ccccn2)n[nH]1", "augmentation": "inactive"}, {"compound": "O=c1cc(C(F)F)oc2c1ccc1ccccc12", "augmentation": "97% (active)"}, {"compound": "c1ccc2nc(-c3nc4ccccc4[nH]3)ccc2c1", "augmentation": "inactive"}, {"compound": "CCCCn1c(SCc2cccnc2)nc2c1c(=O)n(C)c(=O)n2C", "augmentation": "inactive"}, {"compound": "CN(C)c1cccc(C(=O)OCC(=O)NCc2ccco2)c1", "augmentation": "inactive"}, {"compound": "O=C1c2ccccc2C(Nc2ccc3nc(-c4cccnc4)[nH]c3c2)N1Cc1ccco1", "note": "(stereo unspecified)", "augmentation": "inactive"}, {"compound": "O=C(Nc1cccc(F)c1)c1ccc2c(c1)OCO2", "augmentation": "inactive"}, {"compound": "Cc1cccc(C(=O)N2CCN(C(=O)c3cccc(C)c3)C(C)C2)c1", "note": "(stereo unspecified)", "augmentation": "inactive"}, {"compound": "COc1cccc(NC(=O)CSc2nnc(-c3cccs3)n2C)c1", "augmentation": "inactive"}, {"compound": "COc1ccc(S(=O)(=O)Nc2ccc(F)c(F)c2)cc1Cl", "augmentation": "inactive"}, {"compound": "O=C(Nc1nc(-c2ccc(S(=O)(=O)N3CCCCCC3)cc2)cs1)c1cccs1", "augmentation": "inactive"}, {"compound": "CC(=O)Nc1ccc(N2CCN(Cc3ccccc3F)CC2)cc1", "augmentation": "inactive"}, {"compound": "Cn1cccc1-c1nc2ccc(NC(=O)c3ccco3)cc2[nH]1", "augmentation": "65.1% (inactive)"}, {"compound": "COc1ccc(OC)c(NC(=O)C2C3CC4OC(=O)C2C4C3)c1", "note": "(stereo unspecified)", "augmentation": "inactive"}, {"compound": "CC(O)c1nc2ccccc2n1C1CCCCC1", "note": "(stereo unspecified)", "augmentation": "inactive"}, {"compound": "Cc1ccc(S(=O)(=O)N2CCC(C(=O)NCCN3CCCCCC3)CC2)cc1", "augmentation": "inactive"}, {"compound": "CCOC(=O)c1ccc(N(CC(=O)NC2CCCC2)C(=O)CNC(=O)c2ccco2)cc1", "augmentation": "inactive"}, {"compound": "COC(=O)c1ccc(CNC(=O)CSc2nc3sc(C)c(C)c3c(=O)n2C)o1", "augmentation": "inactive"}, {"compound": "CC(=O)Nc1cc(N2C(=O)CCC2=O)ccc1Cl", "augmentation": "inactive"}, {"compound": "Cc1cccc(NC(=O)CC2CCC2)c1", "augmentation": "inactive"}, {"compound": "O=C1C2CCCN2C(c2ccc(Cl)cc2)N1c1nccs1", "note": "(stereo unspecified)", "augmentation": "inactive"}, {"compound": "CCc1ccccc1NC(=O)C(CC)Sc1nc2cc3c(cc2c(=O)n1Cc1ccco1)OCO3", "note": "(stereo unspecified)", "augmentation": "inactive"}, {"compound": "O=c1oc2c3c4c(cc2cc1-c1nc2ccccc2[nH]1)CCCN4CCC3", "augmentation": "100% (active)"}, {"compound": "COc1ccc(CCN2C(=O)CC(N3CCN(S(=O)(=O)c4ccccc4)CC3)C2=O)cc1", "note": "(stereo unspecified)", "augmentation": "inactive"}, {"compound": "CCOC(=O)c1c(NC(=O)Cn2c(=O)oc3ccccc32)oc(C)c1C(C)=O", "augmentation": "inactive"}, {"compound": "Cc1ccc(NC(=O)CSc2nnc(CSc3nc(C)cc(C)n3)n2Cc2ccco2)c(C)c1", "augmentation": "inactive"}, {"compound": "COc1cccc(NC(=O)N2CCC(N3CCCCC3)CC2)c1", "augmentation": "inactive"}, {"compound": "Cc1ccnc(SCCn2c(N3CCCCC3)nc3c2c(=O)n(C)c(=O)n3C)n1", "augmentation": "inactive"}, {"compound": "CCOC(=O)c1cc(CC)sc1NC(=O)COC", "augmentation": "inactive"}, {"compound": "CC1=C(C(=O)OC2CCCC2)C(c2ccc(C)o2)C2=C(CC(c3cccs3)CC2=O)N1", "note": "(stereo unspecified)", "augmentation": "inactive"}, {"compound": "CCOC(=O)C1CN(S(=O)(=O)c2ccc(C)cc2)CCN1S(=O)(=O)c1ccc(C)cc1", "note": "(stereo unspecified)", "augmentation": "inactive"}, {"compound": "CCOC(=O)N1CCN(C(=O)Cn2ncn3nc(-c4cccs4)cc3c2=O)CC1", "augmentation": "inactive"}, {"compound": "CCOc1ccccc1C(=O)Nc1nnc(CC)s1", "augmentation": "inactive"}, {"compound": "CCCc1ccc(C(C)NC(=O)c2cnccn2)cc1", "note": "(stereo unspecified)", "augmentation": "inactive"}, {"compound": "COc1ccc(CCn2c(-c3ccco3)nc3nc4ccccc4nc32)cc1", "augmentation": "inactive"}, {"compound": "COC(=O)Cc1c(C)c2ccc(OCC(=O)N3CCOCC3)cc2oc1=O", "augmentation": "inactive"}, {"compound": "C=CCn1c(-c2ccc(OC)cc2)nc2ccccc21", "augmentation": "inactive"}]}]}
